From PubChem BioAssay (NCATS)
Results filed as inconclusive are left out. Entries that show only a call come without a potency. Active and inactive are the calls of the source. Calls follow the shape of the dose curve; as a rule, active = well fitted cell-killing curve with a large enough effect; inconclusive = small, poorly fitted or top-dose-only effect, or effect the other way; inactive = no such curve, though single readings can be large or run the other way.

assay: Quantitative High-Throughput drug screen in 47 multiple myeloma cell lines against the NCATS MIPE library collection: EJM_DSMZ cell viability assay (AID 1918926; also: nearly all actives have a fitted effect of over 30% in size); settings: EJM myeloma cell viability, CellTiter-Glo ATP, 48 h; series mostly up to 45.8 µM
Summary of the method: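 Luminescent ATP measurement with CellTiter-Glo gives viability, scaled between DMSO-only wells (100%) and media-only wells (0%). Cells, 500 per well, faced library compounds for 48 hours at 37C.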
Potency is read from the fitted curve at half-maximal effect.

Row | SMILES | Potency
1 | N#Cc1c(N(CC(=O)O)CC(=O)O)sc(C(=O)O)c1CC(=O)O | inactive
2 | CC1C(=O)OC2C(O)C34C5CC(C(C)(C)C)C36C(OC(=O)C6O)OC4(C(=O)O5)C12O (stereo not drawn) | inactive
3 | O=C(Nc1cccc(C(F)(F)F)c1)Nc1cc(S(=O)(=O)NC2CC2)ccc1-c1ccsc1 | inactive
4 | O=C(O)c1ccc(O)c2ncc(N3CCOCC3)cc12 | inactive
5 | CN(C)c1ccc(-c2nc3ncc(Cl)c(N4CCN(CC(=O)Nc5nccs5)CC4)c3[nH]2)cc1 | 5.9 µM (active)
6 | OC[C@H]1O[C@@H](OCCc2ccc(O)cc2)[C@H](O)[C@@H](O)[C@H]1O | inactive
7 | Oc1cc(O)cc(C=Cc2ccc(O)c(O)c2)c1 | 20.9 µM (active)
8 | COc1cc(N2CCN(C)CC2)ccc1Nc1nc(N)c(C(=O)c2c(Cl)cccc2Cl)s1 | 23.5 µM (active)
9 | Cc1c(-c2cccc3c(CCCOc4cccc5ccccc45)c(C(=O)O)n(Cc4cccnc4)c23)c(COc2ccc(N3CCN([S+](=O)([O-])N(C)C)CC3)cc2)nn1C | 14.8 µM (active)
10 | CC(=O)OCC(=O)[C@@]1(O)CC[C@H]2[C@@H]3CCC4=CC(=O)C=C[C@]4(C)[C@@H]3[C@@H](O)C[C@@]21C | inactive
11 | CC(C)C[C@H](NC(=O)c1cc2ccccc2s1)C(=O)N1CCN(C(=O)[C@H](CO)NS(=O)(=O)c2ccc(Cl)cc2Cl)CC1 | 18.7 µM (active)
12 | Cc1cccc2c1CC[C@H](CN1CCC(c3c(Cl)cccc3Cl)CC1)C[C@@H]2O | 18.7 µM (active)
13 | CN[C@H]1[C@@H](O[C@@H]2[C@H](O[C@@H]3[C@@H](O)[C@@H](O)[C@@H](N=C(N)N)[C@@H](O)[C@@H]3N=C(N)N)O[C@H](C)[C@@]2(O)C=O)O[C@@H](CO)[C@@H](O)[C@H]1O | inactive
